# Screens from PubChem.
# EP2 mod – EP2 receptor (human) modulation. P43116. EP2-expressing cells, cAMP HTRF FRET, PGE2 co-stimulation. induction, % at 25 µM. 0.83% of 260,000 active. AID 940;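 active = compounds whose cAMP rise, as percent of the full-agonist control response, exceeds 60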;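 note: rat C6 glioma line stably carrying human EP2 under a CMV promoter; the protocol text gives 20 µM as final concentration; 100% = response of wells given 1 µM PGE2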
# S1P4 antag – antagonists of human S1P4 receptor; O95977; S1P4-expressing cells, antagonist mode, reporter read-out; inhibition, % at 4.98 µM; 0.26% of 220,000 active; AID 1510; in the data active = inhibition above about 29%;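 note: 0% = wells stimulated with agonist and 100% = vehicle wells without agonist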
# S1P3 antagonist – S1P3 (human) receptor antagonism; Q99500; inhibition, % at 4.98 µM; 0.27% of 170,000 active; AID 485; CHO S1P3 NFAT-BLA reporter, FRET fluorescence, antagonist mode;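 active = inhibition above the plate cutoff, the mean inhibition of test wells on that plate plus 3 SD, cut at about 28% in these data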;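 note: cells challenged with S1P at its EC80 of 0.8 µM; blue over green emission ratio from cleaved BLA substrate after 4 h stimulation; 0% = S1P-stimulated wells and 100% = unstimulated DMSO-only wells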
# Target sequence (Q99500 whole entry, looked up): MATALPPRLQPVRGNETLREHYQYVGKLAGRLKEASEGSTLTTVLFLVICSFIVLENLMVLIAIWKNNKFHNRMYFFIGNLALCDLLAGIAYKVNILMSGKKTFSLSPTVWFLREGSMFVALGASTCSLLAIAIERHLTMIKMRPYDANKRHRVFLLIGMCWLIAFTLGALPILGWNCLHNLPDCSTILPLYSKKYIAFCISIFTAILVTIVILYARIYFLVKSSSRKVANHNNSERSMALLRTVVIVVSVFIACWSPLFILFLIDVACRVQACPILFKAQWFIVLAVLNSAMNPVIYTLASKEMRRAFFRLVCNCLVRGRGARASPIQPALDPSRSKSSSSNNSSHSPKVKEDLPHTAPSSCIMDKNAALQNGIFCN
# S1P4 agonist – human S1P4 receptor agonism. O95977. S1P4-expressing cell line, agonist reporter assay. activation, % at 4.98 µM. 0.35% of 220,000 active. AID 1509; in the data active = activation above about 11%;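 note: 0% = DMSO vehicle and 100% = reference agonist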
# PGE2 EP2 inh – blocks the human prostaglandin E2 receptor EP2 | P43116 | C6 glioma cells expressing human EP2, cAMP TR-FRET; cells stimulated with saturating PGE2 | inhibition, % at 25 µM | 0.52% of 260,000 active;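 active = percent inhibition above 40 after rounding to a whole number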;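 note: rat C6 glioma host cells with rolipram phosphodiesterase inhibitor present; the protocol text gives 20 µM as final concentration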
# EP2 confirm – human EP2 receptor cAMP induction, negative in counter-screens; shares compounds with EP2 mod; C6 glioma EP2 cells, cAMP HTRF induction; plus low (about EC15) PGE2 agonist; calls only at 20 µM (by protocol); 47% of 1,300 active;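 active = cAMP induction above 50% in the main assay while under 30% in all four parallel counter assays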;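 note: rat C6 glioma cells stably expressing human EP2 receptor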
# * hit, by the source's call; i = inactive; · = no result given; + = active, no number. This is a sample that favours compounds with a hit; in the whole collection about 1.9% have one here.
SMILES,EP2 mod,S1P4 antag,S1P3 antagonist,S1P4 agonist,PGE2 EP2 inh,EP2 confirm
COC(=O)NC1(C(F)(F)F)C(=O)NC(C)=C1C(=O)OC (centres undefined),70.7*,-14.6,-9.1,1.5,10.5,i
Cn1c(SCc2ccccc2)nnc1-c1ccc2c(c1)OCO2,2.7,-10.2,4.3,0.4,14.1,·
O=C(Nc1cccc(Cl)c1N1CCCC1)c1ccc(Br)o1,69.1*,-13.5,13.2,-0.7,6.3,+
COc1cc(C(c2c(C)[nH][nH]c2=O)c2c(C)[nH][nH]c2=O)ccc1OC(=O)c1ccccc1,-13.2,·,·,·,14.3,·
Cn1c(/C=C/N(Cc2ccccc2)c2ccccc2)c([N+](=O)[O-])c(=O)n(C)c1=O,67.8*,-10.0,-5.4,0.3,4.9,+
COC(=O)c1cc2sccc2n1Cc1nc(-c2cccc(Cl)c2)oc1C,13.3,-25.3,·,2.2,10.4,·
COC(=O)c1sccc1NC(=S)N1CCCCC1,25.1,-8.4,·,-0.1,6.4,·
CCCn1c(SCC(=O)NCc2ccccc2)nnc1C(C)C,2.5,·,·,·,6.7,·
CCOc1nc(C)cc(C)c1S(=O)(=O)c1ccc(Cl)cc1,80.8*,-9.4,-12.8,-1.2,3.6,+
COc1cc2cc(Br)cc(Br)c2nc1C,77.7*,-3.0,·,-0.5,14.2,i
CCSC1=N/C(=C\c2ccccc2)C(=O)N1c1ccc(OC)cc1,79.2*,-2.1,3.0,0.2,5.6,+
CCCCCOC(=O)c1[nH]c2c(c1C)C(=O)C(C(=O)OC)C(C)C2 (centres undefined),90.7*,10.2,·,0.4,12.3,+
CC(=O)N1c2ccc(NC(=O)c3sc4ncn(C)c(=O)c4c3C)cc2CC1C (centres undefined),-24.1,·,·,·,5.6,·
CCCC(c1nnnn1Cc1ccco1)N(Cc1cc2cc(C)cc(C)c2[nH]c1=O)CC1CCCO1 (centres undefined),-3.2,·,·,·,9.7,·
C=CCn1c(=O)c(C(=O)NCCc2ccccc2)c(O)c2ccccc21,66.8*,2.0,-56.3,-0.2,8.4,i
COc1cnc(SCc2c(Cl)cccc2Cl)nc1Cl,73.6*,18.7,·,-1.9,6.1,+
CCCOc1ccc(Cl)cc1CNc1ccccc1,73.0*,-1.6,-3.5,1.3,2.1,+
CCCn1c(=O)[nH]c(=O)c2c1nc(-c1ccc(OC(F)F)c(OC)c1)n2CCOC,9.3,0.8,·,2.4,9.5,·
COc1ccc(C2(C(=O)N3CCC(n4nnc5ccccc5c4=O)CC3)CC2)cc1,-32.6,·,·,·,2.2,·
CCc1ccc2[nH]c(=O)c(CN(CCCO)C(=O)Nc3ccc(Cl)cc3)cc2c1,-51.6,·,·,·,12.4,·
CCN(CC)C(=O)c1sc2c(c1C)c(=O)n(-c1ccc(OC)cc1OC)c(=O)n2CC(=O)c1ccccc1,0.4,-11.4,-12.7,-0.5,2.2,·
COc1ccc(N2C(=O)C3CCCN3C2c2cccc(OC)c2OC)cc1 (centres undefined),13.0,-14.1,-24.5,2.0,4.5,·
O=C(CSc1nnc(Cc2ccccc2)n1Cc1ccco1)NC12CC3CC(CC(C3)C1)C2,62.6*,15.8,17.9,0.1,-2.6,i
COc1ccc(-c2cc3nc(C)cc(NCCO)n3n2)cc1,33.1,-6.5,-21.8,0.7,6.0,·
COC(=O)c1ccc(S(=O)(=O)N(Cc2cc3cc(OC)ccc3[nH]c2=O)C2CCCC2)cc1,21.3,·,·,·,11.8,·
SMILES,EP2 mod,S1P4 antag,S1P3 antagonist,S1P4 agonist,PGE2 EP2 inh,EP2 confirm
CC(C)C[C@H](N)C(=O)N[C@@H](C)C(=O)O,3.4,·,·,·,11.6,·
O=C(O)CCSc1ccc2ccccc2n1,79.6*,-21.8,·,0.3,9.6,i
O=C(Nc1ccccc1-c1ccccc1)c1ccc(Br)o1,57.4,-12.2,·,0.4,7.8,i
Cc1cc(NC(=O)CSc2ncnc3sc4c(c23)CCCC4)no1,-1.4,·,·,·,14.2,·
O=C(CNCC1CCCCC1)Nc1ccccc1N1CCCCC1,65.7*,-9.2,·,0.4,5.4,+
CCOC(=O)c1c(-c2ccc(C)o2)csc1NC(=O)CN1CCN(CC)CC1,-4.1,8.5,-23.4,-0.7,10.1,·
CCOC(=O)C1=C(N)N2C(=O)C(C)SC2=C(C(=O)OC)C1c1ccccc1OC (centres undefined),88.2*,-6.3,-7.5,-0.6,7.1,+
COc1ccc(N2CCN(C(=O)CN(c3ccccc3OC)S(C)(=O)=O)CC2)cc1,-13.9,·,·,·,4.6,·
Cc1ccc(NCc2n[nH]c(=S)n2Cc2ccccc2)cc1Cl,54.7,-11.9,-1.9,-1.6,6.3,i
CC1(c2cc([N+](=O)[O-])cc([N+](=O)[O-])c2)CC(C)(C)N(C(=O)c2ccccc2)c2ccccc21 (centres undefined),74.1*,8.6,·,-2.2,10.2,i
COc1ccc2c(c1)S/C(=C\C(=O)c1ccncc1)N2C,2.4,16.7,-14.9,-4.0,5.0,·
